Compounds with a hit are over-represented: about 12% of the library has one in this group of screens.
Sfp inh – Sfp phosphopantetheinyl transferase inhibition | Q9F4F7 | Potency, µM, inactives show largest response in the series, negative = inhibition, hits mostly inhibitors | 310,000 tested, 3.5% active | Biochemical Sfp PPTase activity, qHTS;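 further: the enzyme is Sfp with the accession as filed and its product quenches rhodamine fluorescence; 0% = enzyme reaction without inhibitor and -100% = no enzyme wells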
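Fluorescence-quenching assay with 15 nM Sfp, 5 uM rhodamine-CoA and 12.5 uM BHQ-2-labelled ybbR peptide in pH 7.6 Hepes/MgCl2 buffer. Enzyme was pre-incubated with compound for 15 min at room temperature. Rate was taken from the 30-min fluorescence change (525/598 nm).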
JMJD2A Tudor inh – blocks the human JMJD2A Tudor domain; AID 504339; AlphaScreen JMJD2A-Tudor / H3K4me3 peptide binding; 390,000 tested, 4.4% active; Potency, µM (doses to about 114 µM), inactives show at the top dose activity change, negative = inhibition, hits mostly inhibitors; O75164; further: on the % scale 0 is the no-effect control and ±100 the full control effect; nearly all actives have a fitted effect of over 50% in size
HP1b chromo inh – inhibitors of HP1-beta chromodomain binding to methylated histone tails; P83916; 390,000 tested, 0.56% active; Potency, µM (series often up to 114 µM), inactives show at the top dose activity change, negative = inhibition, hits mostly inhibitors; AlphaScreen HP1-beta / biotin-H3K9me3 peptide binding; further: nearly all actives have a fitted effect of over 70% in size
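Compound inhibition of the preformed complex between 50 nM HP1-beta and 50 nM biotinylated H3K9me3 peptide was read by AlphaScreen. Buffer was PBS pH 7.4 with 0.01% Tween-20. Incubations ran 30 min at room temperature, with 10 ug/mL donor/acceptor beads.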
PLK1 PBD inh – PLK1 (human) polo-box domain binding inhibition | Plk1 PBD binding of FITC phosphopeptide, fluorescence polarization | P53350 | Potency, µM, without a hit: max response, negative = inhibition, actives largely listed as inhibitors | 360,000 tested, 2.8% active; further: series mostly up to about 57 µM; on the % scale 0 is the no-effect control and ±100 the full control effect; nearly all actives have a fitted effect of over 65% in size
BAZ2B inh – blocks human BAZ2B | Q9UIF8 | AlphaScreen BAZ2B-H3K14Ac peptide displacement | Potency, µM (highest dose often 114 µM), without a hit: at the highest dose activity change, negative = inhibition, actives largely listed as inhibitors | 360,000 tested, 4.4% active | AID 504333; further: on the % scale 0 is the no-effect control and ±100 the full control effect; nearly all actives have a fitted effect of over 60% in size
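Compounds, titrated to a top concentration of 110 uM, were incubated 30 min at room temperature with preformed BAZ2B/acetyl-K14 H3 peptide complex (50 nM each). Proximity signal was measured by AlphaScreen after 20 min with beads.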
G9a block – G9a (human) methyltransferase inhibition; Q96KQ7; G9a H3K9 monomethylation, AlphaScreen, 2 h; Potency, µM (titrated, usually from 102 µM), for the others: at the top dose activity, negative = inhibition, usual class: inhibitors; 350,000 tested, 8.8% active; further: on the % scale 0 is the no-effect control and ±100 the full control effect; nearly all actives have a fitted effect of over 75% in size
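AlphaScreen detection with an anti-monomethyl H3K9 antibody quantified product after a 2 h room-temperature reaction containing 500 nM biotinylated H3K9 peptide, 20 µM SAM and 20 nM enzyme, which had been preincubated 15 min with compound.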
Starred values were filed as active, the others as inactive; u = inconclusive; x = not tested or not shown; [ ] = remark or other dose. The call rests on the fitted dose curve; in most records, active means well fitted curve in the direction sought with a large enough effect; inconclusive means small, poorly fitted or top-dose-only effect, or another doubt; inactive means no such curve, though single readings can be large; an effect the other way counts as inactive or inconclusive. Potency means the concentration at half of the fitted maximal effect.

SMILES | Sfp inh | JMJD2A Tudor inh | HP1b chromo inh | PLK1 PBD inh | BAZ2B inh | G9a block
O=C(COc1ccc(S(=O)(=O)N2CCCCC2)cc1)N1CCN(Cc2ccccc2)CC1 | 0% | -12% | 25% | -7% | -2% | 45µM*
CC1(C)C(=O)CCC2C1=CCC1C2CCC2(C)C(O)CCC12 (stereo not given) | x | -14% | 31% | -3% | x | x
CCOC(=O)CNC(=O)N1Cc2ccccc2-n2nncc2C1 | x | x | x | -12% | x | x
O=c1cc(C(F)(F)F)c2cc3c4c(c2o1)CCCN4CCC3 | -7% | 89%[11.4 µM] | 243% | 1.2µM* | 102% | 159%
CCCN1[C@H](C(=O)OC)C[C@@H]2CC[C@@H](O)C[C@@H]21 | 19% | x | x | x | x | x
Nc1ncc([N+](=O)[O-])s1 | x | -28% | -13% | u | 5% | -2%[0.501 µM]
Cc1ccc(N=Nc2cc(C)ccc2N)cc1 | -8% | u | u | -12% | 7.9µM* | x
CCCCC(=O)N/N=C/c1c(O)n(-c2cccc3ccccc23)c(=O)[nH]c1=O | 13% | 79µM* | 44% | 0% | 79µM* | 20%
C=C1C([C@@]2(C)C(OC(C)=O)CC(=O)O[C@@](C)(COC(C)=O)C2CC(=O)OC)C(OC=O)C(OC(=O)C(OC(C)=O)C(C)CC)[C@]2(C)C(c3ccoc3)CC(=O)C12O (stereo not given in full) | 11% | x | x | x | x | -28%[2.33 µM]
CCC(/C=C/C(C)C1CCC2C3CC=C4CC(O)CC[C@@]4(C)C3CC[C@@]12C)C(C)C (stereo not given in full) | 31% | x | x | x | x | x
Cc1ccc(CN2CCSc3ccc(C(=O)N4CCC5(CC4)OCCO5)cc32)cc1 | -9% | u | 11% | -12% | -38%[57.1 µM] | 50µM*
COC(=O)c1ccc(COC(=O)c2nn(C)c(=O)c3ccccc23)cc1 | 5% | 3% | 56% | -5% | -29% | -8%
CCOc1c(P(=S)(N(C)C)N(C)C)c(C)nn1-c1ccccc1 | 11% | 14% | 38% | -9% | 3% | u
O=C(N/N=C/c1c(O)n(Cc2ccco2)c(=O)[nH]c1=O)c1ccccc1O | 17% | 79µM* | 7% | 0% | u | u
Cc1cc(SCC(=O)N/N=C/c2ccco2)nc2ccccc12 | 5% | -27% | 14% | -3% | u | x
COc1ccc(-n2c(/C=C\c3ccccc3F)nc3ccccc3c2=O)c(OC)c1 | x | -28% | -11% | x | -14% | 11%[59 µM]
C[C@H](CCC(=O)O)C[C@H](C)C[C@H](C)C(=O)/C=C(\O)[C@H](C)C[C@H](C)C/C=C/[C@@H](C)[C@@H](O)[C@@H](C)[C@@H](O)C[C@@H]1CC[C@@](C)([C@H]2CC[C@@](C)([C@@H](C)O)O2)O1 | 2% | x | x | x | x | 27%[59 µM]
NCCCP(=O)(O)CC1CCCCC1 | -5% | x | x | x | x | 40%[59 µM]
CC1OC(O[C@@H]2C(O)CC(O[C@@H]3C(O)C[C@@H](OC4CC[C@]5(C)[C@H](CC[C@H]6[C@@H]5CC[C@]5(C)C(C7=CC(=O)OC7)C(O)C[C@@]65O)C4)OC3C)OC2C)CC(O)C1O (stereo not given in full) | -10% | x | x | x | x | x
O=C(Nc1ccc(Oc2ccc(Cl)cc2)c(Cl)c1)c1cc(I)cc(I)c1O | -8% | 79µM* | -13% | u | u | u
O=C(COc1ccc(Br)cc1)N1CCN(Cc2ccncc2)CC1 | -7% | 1µM* | u | -15% | -3% | 18µM*
CCOP(=O)(Nc1ccc2c(c1)C(=NNC(N)=S)c1ccccc1-2)OCC | x | u | u | 27µM* | x | x
COC(=O)c1cc(Oc2ccc(Cl)cc2Cl)ccc1[N+](=O)[O-] | -5% | x | x | x | x | x
C[C@H]1[C@@H](O)[C@@H](C)/C=C\C=CCC\C=C/C=C\C=C/C=C[C@@H](O[C@H]2O[C@@H](C)[C@@H](O)[C@@H](N)[C@@H]2O)C[C@@H]2O[C@@](O)(C[C@@H](O)[C@H]2C(=O)O)C[C@@H](O)[C@@H](O)CC[C@@H](O)C[C@@H](O)C[C@@H](O)CC(=O)O[C@H]1C | 18% | x | x | x | x | 24%[21.5 µM]
O=C(O)/C=C\C(=O)Nc1ccc(Oc2ccc(Br)cc2)cc1 | 9% | -14% | 35% | -3% | 50µM* | u
SMILES | Sfp inh | JMJD2A Tudor inh | HP1b chromo inh | PLK1 PBD inh | BAZ2B inh | G9a block
CC(=O)Nc1ccc(N=Cc2c(O)n(Cc3ccco3)c(=O)[nH]c2=O)cc1 | -14% | -25% | 37% | -14% | -27% | 50µM*
Cc1cccc(-n2c(/C=C/c3cn(C)c4ccccc34)nc3ccccc3c2=O)c1 | x | -33% | 24% | x | -2% | 12%[59 µM]
Cc1ccc(-n2c(O)c(C=NCc3ccco3)c(=O)[nH]c2=S)cc1C | 20µM* | -25% | 21% | -25% | u | u
CCN1CCN(C(=O)COc2ccc(S(=O)(=O)Nc3ccc(Cl)cc3)cc2)CC1 | -9% | -14% | 26% | -4% | -18% | 8%
CSc1ccc(CN2CCN(C(=O)COc3ccc(C)cc3)CC2)cc1 | -12% | 8.9µM* | u | -4% | 56µM* | 10µM*
CCOC(=O)COc1ccc(/C=C2\C(=O)NC(=S)N(c3ccc(OC)cc3)C2=O)cc1OC | 45µM* | 35µM* | 11% | 15µM* | u | u
CN1C(C(=O)N2CCC3(CC2)OCCO3)=CC(c2ccc(F)cc2)=NS1(=O)=O | -4% | -16% | 51% | -11% | -10% | 5%
Cc1ccc(CCN2CC(C(=O)N3CCC4(CC3)OCCO4)CC2=O)cc1 (stereo not given) | 2% | -12% | 22% | -12% | 8% | x
CCc1ccc(OCC(=O)N2CCN(CCc3ccncc3)CC2)cc1 | x | -23% | 51% | x | 9% | -1%[59 µM]
O=c1[nH]c(=O)n(Cc2ccco2)c(O)c1C=NCc1ccco1 | 25µM* | -16% | 7% | -17% | 56µM* | -4%[0.501 µM]
Cc1ccccc1CN1CCc2nc(N3CCN(c4ccccn4)CC3)ncc2C1 | x | 89µM* | 20% | x | u | -3%[12.7 µM]
COc1ccc(N2C(=O)/C(=C/c3ccc(OC)c(OC)c3)C(=O)NC2=S)cc1 | -94% | 56µM* | u | 7.5µM* | -30% | x
Cn1c(O)c(C(c2ccccn2)c2c(O)n(C)c(=S)[nH]c2=O)c(=O)[nH]c1=S | 79µM* | 79µM* | 35% | -14% | 50µM* | 22%[0.0925 µM]
CN(Cc1ccccc1)Cc1ccccc1OC(=O)N(C)C | 16% | -14% | 32% | 1% | -4% | 45µM*
O=C(O)CC(O)(CC(=O)O)C(=O)O | 4% | 79µM* | 6% | -1% | x | -3%[2.33 µM]
CN1C(=O)C(=Cc2cc([N+](=O)[O-])ccc2N2CCCCC2)C(=O)N(C)C1=O | -5% | -11% | 16% | -6% | u | 3%[59 µM]
CC=C(C)C(=O)O[C@H]1C(C)=C2[C@@H]3OC(=O)[C@@](C)(O)[C@@]3(O)[C@@H](OC(=O)CCC)C[C@](C)(OC(C)=O)[C@@H]2[C@@H]1OC(=O)CCCCCCC | 7% | x | x | x | x | 10%[59 µM]
O=C(c1ccc2c(c1)N(Cc1ccc(F)cc1)CCS2)N1CCC2(CC1)OCCO2 | -8% | -35% | 3% | -19% | u | -17%

Bioassay records (PubChem BioAssay)
